According to the supplement of paper PMC3898565:
Values joined by “and” are separate entries in the source; they are usually repeats but may differ in a detail not shown here. Identical values can stand only once. ± gives the uncertainty stated by the source.

tested on: U87; assay: cell viability relative to vehicle control; higher = less growth inhibition (less active); settings: 10 µM; 72 h
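Further: viable cell number estimated from Alamar Blue fluorescence read at 560/90, part of a single-dose primary screen of an FDA-approved drug library.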

| Compound | cell viability |
| --- | --- |
| COc1ccccc1N1CCN(CCCNc2cc(=O)n(C)c(=O)n2C)CC1 | 109 ± 1.7% |
| O=C(O)/C=C/c1ccc(Cn2ccnc2)cc1 [ozagrel] | 104 ± 1.2% |
| CN(C)CCOC(c1ccccc1)c1ccccc1 [Diphenhydramine] | 103 ± 1.1% |
| C#C[C@]1(O)CC[C@H]2[C@@H]3CCc4cc(O)ccc4[C@H]3CC[C@@]21C | 102 ± 2.1% |
| CCN1CCN(c2cc3c(cc2F)c(=O)c(C(=O)O)cn3C2CC2)CC1 | 109 ± 1.3% |
| C[C@]12C[C@H](O)[C@H]3[C@@H](CCC4=CC(=O)CC[C@@]43C)[C@@H]1CC[C@@H]2C(=O)CO | 105 ± 1.5% |
| Nc1ccc(O)c(C(=O)O)c1 [5-Amino-2-hydroxy-benzoic acid] | 102.5 ± 0.14% |
| CC(C)c1nc(CN(C)C(=O)N[C@H](C(=O)N[C@@H](Cc2ccccc2)C[C@H](O)[C@H](Cc2ccccc2)NC(=O)OCc2cncs2)C(C)C)cs1 | 102 ± 3% |
| C[C@@H](c1ncncc1F)[C@](O)(Cn1cncn1)c1ccc(F)cc1F | 106 ± 1.7% |
| CN(C)CC[C@@H](c1ccc(Cl)cc1)c1ccccn1 | 104 ± 1.6% |
| CC(Cc1ccccc1)(NC(=O)CN)c1ccccc1 (racemic) | 93.1 ± 3.1% |
| CN[C@H]1CC[C@@H](c2ccc(Cl)c(Cl)c2)c2ccccc21 [Sertraline] | 34.2 ± 3.8% |
| O=C(c1ccccc1)c1ccc2n1CCC2C(=O)O (stereo not given) [Ketorolac Tromethamine] | 101.2 ± 0.98% |
| NC(N)=NC(=O)c1nc(Cl)c(N)nc1N | 93.54 ± 0.1% |
| Cc1nc2ccccn2c(=O)c1CCN1CCC(C(=O)c2ccc(F)cc2)CC1 | 97.4 ± 1.5% |
| CCCCC1=NC2(CCCC2)C(=O)N1Cc1ccc(-c2ccccc2-c2nnn[nH]2)cc1 | 98 ± 3.2% |
| C[C@H]1C[C@H]2[C@@H]3CCC4=CC(=O)C=C[C@]4(C)[C@@]3(Cl)[C@@H](O)C[C@]2(C)[C@@]1(O)C(=O)CO [Beclomethasone] | 106 ± 1.5% |
| CN(CCOc1ccc(CC2SC(=O)NC2=O)cc1)c1ccccn1 (stereo not given) | 100% and 110% |
| COc1ccc(/C=C/C(=O)Nc2ccccc2C(=O)O)cc1OC | 104 ± 1.1% |
| Cc1nc2n(c(=O)c1CCN1CCC(c3noc4cc(F)ccc34)CC1)CCCC2 | 108 ± 1.7% |

| Compound | cell viability |
| --- | --- |
| CC(C(=O)O)c1ccc(-c2ccccc2)c(F)c1 (stereo not given) [Flurbiprofen] | 105 ± 12% |
| CN(C)[C@@H]1C(O)=C(C(=O)NCN2CCCC2)C(=O)[C@@]2(O)C(O)=C3C(=O)c4c(O)cccc4[C@@](C)(O)[C@H]3C[C@@H]12 | 107 ± 2.1% |
| O=C(O[C@@H]1Cc2c(O)cc(O)cc2O[C@@H]1c1cc(O)c(O)c(O)c1)c1cc(O)c(O)c(O)c1 [Epigallocatechin gallate] | 77.8 ± 4.2% |
| CC(c1cc2ccccc2s1)N(O)C(N)=O (stereo not given) | 104.1 ± 1% |
| C[N+]1(C)CCC(OC(=O)C(O)(c2ccccc2)C2CCCC2)C1 (stereo not given) [Glycopyrrolate] | 103 ± 1.1% |
| CNCCCCOc1ccccc1Cc1ccccc1 [Bifemelane] | 96.1 ± 9.1% |
| CNNCc1ccc(C(=O)NC(C)C)cc1 [Procarbazine] | 104.4 ± 0.86% |
| CC(C)[C@H]1CC[C@H](C(=O)N[C@H](Cc2ccccc2)C(=O)O)CC1 | 108 ± 1.6% |
| CC(C)(C#N)c1cc(Cn2cncn2)cc(C(C)(C)C#N)c1 | 109 ± 1.3% |
| CC(N/C(=N\C#N)Nc1ccncc1)C(C)(C)C (stereo not given) [Pinacidil monohydrate] | 105 ± 1.1% |
| CC1=C(C(=O)O)N2C(=O)[C@@H](NC(=O)[C@H](N)c3ccccc3)[C@H]2SC1 [Cephalexin monohydrate] | 100 ± 1.7% |
| CC#C[C@]1(O)CC[C@H]2[C@@H]3CCC4=CC(=O)CCC4=C3[C@@H](c3ccc(N(C)C)cc3)C[C@@]21C | 105 ± 1.6% |
| O=c1c(-c2ccccc2)c1-c1ccccc1 [diphenylcyclopropenone] | 77.4 ± 6.9% |
| CC[C@@]1(O)C(=O)OCc2c1cc1n(c2=O)Cc2cc3c(CN(C)C)c(O)ccc3nc2-1 | 24.1 ± 2% |
| CCOC(=O)[C@H](CCc1ccccc1)N[C@H]1CCc2ccccc2N(CC(=O)O)C1=O | 107 ± 1.2% |
| CN(C)CCC=C1c2ccccc2COc2ccccc21 [Doxepin] | 101.6 ± 0.79% |
| C[C@H]1O[C@H](O[C@H]2[C@H](O)[C@@H](O)[C@@H](O[C@H]3[C@H](O)[C@@H](O)C(O)O[C@@H]3CO)O[C@@H]2CO)[C@H](O)[C@@H](O)[C@@H]1N[C@H]1C=C(CO)[C@@H](O)[C@H](O)[C@H]1O (stereo not given in full) | 102.6 ± 0.92% |
| CC1CCN(CCCC(=O)c2ccc(F)cc2)CC1 [Metylperon] | 106 ± 1.2% |
| CC(C)C[C@H](NC(=O)[C@@H](COC(C)(C)C)NC(=O)[C@H](Cc1ccc(O)cc1)NC(=O)[C@H](CO)NC(=O)[C@H](Cc1c[nH]c2ccccc12)NC(=O)[C@H](Cc1cnc[nH]1)NC(=O)[C@@H]1CCC(=O)N1)C(=O)N[C@@H](CCCNC(=N)N)C(=O)N1CCC[C@H]1C(=O)NNC(N)=O | 101.1 ± 0.58% |
| N[C@@H](C(=O)N[C@@H]1C(=O)N2C(C(=O)O)=C(Cl)CS[C@H]12)c1ccccc1 | 104 ± 1.2% |
